Experimental findings from PubChem BioAssay (Tox21) are described below.

Results filed as inconclusive are left out. A number with no mark means an inactive call. Active and inactive are the calls of the source. Unless noted, calls come from the whole dose curve; as a rule, active = well fitted curve in the direction sought with a large enough effect in the repeat runs; inconclusive = weak or mixed curves; inactive = no such curve, though single readings can be large; an effect the other way counts as inactive or inconclusive.

The nature of test [1]: qHTS assay to identify small molecule antagonists of the vitamin D receptor (VDR) signaling pathway - cell viability counter screen (AID 743225). Note: % is set by controls: 0 for no effect and ±100 for the full control effect; nearly all actives have a fitted effect of over 50% in size. Summed up: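 Cells (VDR-UAS-bla HEK 293T) are plated, rested 4 h at 37C, dosed with compound and 3 nM final 1-alpha,25-dihydroxy vitamin D3, and incubated 16 h. Viability is taken from CellTiter-Glo luminescence in the reporter wells.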
A general note: qHTS replaces the single test concentration by a dilution series.

Test [2] in a line: qHTS assay to identify small molecule agonists of the NFkB signaling pathway (AID 1159509; active = well fitted curve in the direction sought with a large enough effect in the signal ratio in the repeat runs, not every such curve was filed as active; the % refers to the signal ratio; note: series mostly up to about 61 µM; % is set by controls: 0 for no effect and ±100 for the full control effect). Put shortly: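 Readout: FRET fluorescence, 405 nm excitation, 460/530 nm emission; beta-lactamase expression disrupts FRET. Cells: ME-180 stably carrying NF-kB-driven bla reporter. Compound exposure 5 hr, 37 C, 5% CO2.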
Test [3] in a line: qHTS assay to identify small molecule agonists of the NFkB signaling pathway - cell viability counter screen (AID 1159515; calls by dose curve; note: series mostly up to about 61 µM; % is set by controls: 0 for no effect and ±100 for the full control effect; nearly all actives have a fitted effect of over 55% in size). Summed up: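 Plate 2,000 NFkB-bla ME-180 cells/well; incubate overnight. Add compounds, 5 hr at 37 C. Add FRET substrate, 1.5 hr RT. Add CellTiter-Glo, 30 min RT; read luminescence.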
Test [4] can be described thus: qHTS assay to identify small molecule agonists of the endoplasmic reticulum stress response signaling pathway - cell viability counter screen (AID 1159517; calls by dose curve; note: series mostly up to about 61 µM; % is set by controls: 0 for no effect and ±100 for the full control effect; nearly all actives have a fitted effect of over 50% in size). Summed up: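 Steps: seed 1,500 ESRE-bla HeLa cells per well; incubate overnight at 37 C, 5% CO2; add compounds in DMSO for 5 hr; run FRET substrate 2 hr RT; add CellTiter-Glo, wait 30 min, read luminescence.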

The nature of test [5]: qHTS assay to identify small molecule antagonists of the retinoid-related orphan receptor gamma (ROR-gamma) signaling pathway - cell viability counter screen (AID 1159520). Note: % is set by controls: 0 for no effect and ±100 for the full control effect; nearly all actives have a fitted effect of over 50% in size. Summed up:
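Tet-on ROR gamma CHO cells were given compounds for 2 hr, then doxycycline hyclate at 1 uM final, and incubated 16 hr at 37 C. Viability was measured as ATP content by CellTiter-Glo luminescence.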

Test [6] concerns the target Nuclear receptor ROR-gamma (Homo sapiens) (UniProt P51449). Kind of test: qHTS assay to identify small molecule antagonists of the retinoid-related orphan receptor gamma (ROR-gamma) signaling pathway (AID 1159521;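 note: CHO cells with doxycycline inducible ROR-gamma driving an RORE luciferase reporter; top concentration of the series differs between compounds; % is set by controls: 0 for no effect and ±100 for the full control effect; nearly all actives have a fitted effect of over 50% in size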). Summed up: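 RORγ antagonism is scored from reduced reporter luminescence in Tet-on CHO cells. Induction used 1 uM final doxycycline hyclate for 16 h at 37 C, following a 2 h compound exposure.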

Test [7] in a line: qHTS assay to identify small molecule agonists of the AP-1 signaling pathway - cell viability counter screen (AID 1159525; calls by dose curve; note: nearly all actives have a fitted effect of over 55% in size). Summed up: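 Same-well cytotoxicity counter screen of the Tox21 10K library in ME-180 cells. The readout is ATP-dependent luminescence after 5 h compound treatment. Data are normalised to DMSO and tetra n-octyl ammonium bromide controls.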
Test [8] is described as follows: qHTS assay to identify small molecule agonists of the AP-1 signaling pathway (AID 1159526; calls by dose curve; note: % is set by controls: 0 for no effect and ±100 for the full control effect).
Test [9] has as its target Retinoic acid receptor RXR-alpha (Homo sapiens) (UniProt P19793). The test is described as follows: qHTS assay to identify small molecule agonists of the RXR signaling pathway (AID 1159527; calls by dose curve; note: nearly all actives have a fitted effect of over 35% in size; note: potency is the fitted concentration of half-maximal effect). Put shortly:
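qHTS of the Tox21 10K library in GeneBLAzer RXR-alpha HEK 293T cells carrying a beta-lactamase reporter […]; 16 hr treatment, 9-cis retinoic acid as agonist control, FRET read-out.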

Test [10] is described as follows: qHTS assay to identify small molecule agonists of the RXR signaling pathway - cell viability counter screen (AID 1159529). Put shortly: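 Cell viability is measured by CellTiter-Glo luminescence, 30 min at room temperature, in wells already read for beta-lactamase. Engineered HEK 293T cells (RXR-alpha-UAS-bla) are dosed 16 hr at 37 C. Tetraoctyl ammonium bromide serves as positive control.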

Test [11] can be described thus: qHTS assay to identify small molecule antagonists of the retinoid acid receptor (RAR) signaling pathway - cell viability counter screen (AID 1159551). Note: % is set by controls: 0 for no effect and ±100 for the full control effect; nearly all actives have a fitted effect of over 35% in size. Put shortly:
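Viability of C3RL4 cells is quantified from ATP by luminescence after 6 h treatment at 37 C with compounds and 1 uM retinol.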

Test [12] in a line: qHTS assay to identify small molecule antagonists of the retinoic acid receptor (RAR) signaling pathway (AID 1159552). Put shortly: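 Quantitative HTS in C3RL4 RARE-luciferase reporter cells. Compounds were added with 1 uM (final) retinol; luminescence was read after 6 hr.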
Test [13] in a line: qHTS assay to identify small molecule agonists of the retinoic acid receptor (RAR) signaling pathway (AID 1159553). Note: % is set by controls: 0 for no effect and ±100 for the full control effect. Summed up:
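Compounds dissolved in DMSO were pinned onto C3RL4 cells seeded the previous day, and plates were held 6 hr at 37 C. RARE-driven luciferase output was then read by luminescence.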

Test [14] in a line: qHTS assay to identify small molecule agonists of the endoplasmic reticulum stress response signaling pathway (AID 1159516; active = well fitted activation curve with a large enough effect in the signal ratio in the repeat runs, not every such curve was filed as active; the % refers to the signal ratio; note: % is set by controls: 0 for no effect and ±100 for the full control effect). Put shortly: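 Beta-lactamase expression from the ER stress response element in HeLa reporter cells is quantified with the LiveBLAzer B/G FRET substrate, read at 405 nm excitation after 2 hr at room temperature, following 5 hr compound treatment at 37 C.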

The nature of test [15]: qHTS assay to identify small molecule antagonists of the estrogen related receptor (ERR) signaling pathway - cell viability counter screen (AID 1224818). Summed up: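 Cytotoxicity check run alongside the ERR antagonist screen: cells exposed to test compounds 17.5 h at 37 C, viability taken as CellTiter-Fluor fluorescence intensity.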
The nature of test [16]: qHTS assay to identify small molecule antagonists of the estrogen related receptor (ERR) signaling pathway (AID 1224819). Put shortly:
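ERR reporter cells were plated at 2,000 cells/well and left 6 h at 37 C/5% CO2 before pin-tool transfer of compounds in DMSO. After 18 h at 37 C, One-Glo was added and luminescence was read 30 min later at room temperature.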

Test [17] is described as follows: qHTS assay to identify small molecule agonists of the estrogen related receptor (ERR) signaling pathway (AID 1224820). Note: % is set by controls: 0 for no effect and ±100 for the full control effect. Put shortly: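 Luminescence readout (One-Glo, 30 min RT) from NTP-supplied ERR cell line exposed to compounds for 18 h at 37 C. Cells seeded 2,000 per well and pre-incubated 6 h before pin-tool compound transfer.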
The subject of test [18] is estrogen-related receptor alpha (ERRalpha) with PGC-1alpha coactivator, human. The test is described as follows: qHTS assay to identify small molecule antagonists of the estrogen related receptor signaling pathway with the pleiotropic PPARgamma coactivator (PGC) (AID 1224821; calls by dose curve). Summed up:
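PGC/ERR reporter cells; 6 h pre-incubation 37 C/5% CO2; pin-tool compound in DMSO, 18 h 37 C; One-Glo added, 30 min RT; luminescence read. qHTS antagonist mode.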

A short description of test [19]: qHTS assay to identify small molecule antagonists of the estrogen related receptor signaling pathway with the pleiotropic PPARgamma coactivator (PGC) cell viability counter screen (AID 1224822). Summed up: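 Viable cell signal (CellTiter-Fluor, 30 min, 37 C/5% CO2) was measured in PGC/ERR cells after a 17.5 h compound incubation.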
A short description of test [20]: qHTS assay to identify small molecule agonists of the estrogen related receptor signaling pathway with the pleiotropic PPARgamma coactivator (PGC) (AID 1224823). Note: % is set by controls: 0 for no effect and ±100 for the full control effect. Put shortly: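 Luminescence readout (One-Glo, 30 min RT) from PGC/ERR cell line treated 18 h at 37 C with pin-tool-delivered DMSO compound solutions; cells plated 6 h before dosing. Quantitative HTS format.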

Retinoic acid receptor RXR-alpha (Homo sapiens), sequence (P19793 whole entry, looked up): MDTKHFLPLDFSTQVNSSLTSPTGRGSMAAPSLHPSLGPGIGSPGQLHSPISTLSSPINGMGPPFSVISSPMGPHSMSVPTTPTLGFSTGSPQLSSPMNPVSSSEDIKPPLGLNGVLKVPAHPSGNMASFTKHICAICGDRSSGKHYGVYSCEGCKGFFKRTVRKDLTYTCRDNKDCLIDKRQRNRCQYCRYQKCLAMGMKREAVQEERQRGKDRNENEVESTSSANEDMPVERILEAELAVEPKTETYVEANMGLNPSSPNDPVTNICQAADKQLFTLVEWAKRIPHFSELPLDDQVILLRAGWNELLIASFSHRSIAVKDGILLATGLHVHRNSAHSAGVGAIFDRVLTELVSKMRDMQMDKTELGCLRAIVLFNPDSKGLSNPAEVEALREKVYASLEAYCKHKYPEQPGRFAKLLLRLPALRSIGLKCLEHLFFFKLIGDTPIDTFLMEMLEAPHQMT

Take `CCOC(=O)c1ncn2c1CN(C)C(=O)c1c(I)cccc1-2`: the Potency result in test [1], in test [4], in test [5], in test [6], in test [7] and in test [9] was “inactive” throughout. The Potency result in test [10], in [11], in test [12] and in test [13] was “inactive” in each case. For the same compound, the compound was called inactive in test [2], in test [3] and in test [8].
With `CNC(=O)Oc1cc(C)c(N(C)C)c(C)c1`, the Potency entry in [1], in [4], in test [5], in [6], in test [7] and in [10] was “inactive” in each case. Moreover, the Potency entry in test [11] and in test [12] was “inactive” in each case. Further, the call in [2], in test [3] and in [8] was inactive. Besides, the Potency in test [9] is 43.7 µM (active).
For the compound `CCOC(=O)NC(C)(C)Cc1ccc(Cl)cc1`, the Potency result in test [1], in test [4], in [5], in test [6], in test [7] and in test [9] was “inactive” each time. Also, the Potency result in [10], in [11] and in test [12] was “inactive” each time. For the same compound, the call in test [2], in test [14] and in [8] was inactive.
With `O=c1[nH]oc2c1CCNC2`, the Potency entry in test [1], in test [4], in test [5], in test [6], in [7] and in [9] was “inactive” in each case. In addition, the Potency entry in test [10], in test [11], in test [12] and in test [13] was “inactive” in each case. The outcome in test [2], in test [14], in [8], in test [15], in test [16] and in test [17] was inactive. For the same compound, the call in [18], in test [19] and in test [20] was inactive.
`O=C1CC(=O)NC(=O)N1`: the Potency result in test [1], in [4], in test [5], in test [6], in [7] and in [9] was “inactive” in each case. Besides, the Potency result in test [10], in test [11], in test [12] and in test [13] was “inactive” in each case. Also, the result in test [2], in [14] and in test [8] was inactive.
As for `C=CC=O`, the Potency result in [1], in [4], in test [6], in test [9], in test [10] and in test [11] was “inactive” throughout. The Potency entry in test [12] is “inactive”. Besides, the compound was classed as inactive in [14] and in test [8].
In the case of `CCOC(=O)COc1ccc(Cl)cc1Cl`, the Potency entry in test [1], in [4], in test [5], in [6], in [10] and in [11] was “inactive” each time. Also, the Potency entry in [12] is “inactive”. The outcome in test [2], in test [14] and in [8] was inactive.
Take `Clc1cc2c(cc1Cl)Oc1cc(Cl)c(Cl)cc1O2`: the viability change, negative = cytotoxic in test [1] is 2.97% [at 0.281 µM]; in test [7] it was -6.16% [at 0.29 µM]. The activation in [2] is -0.0516% [at 0.281 µM]; in test [8], 0.434% [at 0.29 µM]; in [9], 5.21% [at 0.29 µM]; in test [13] it was -1.63% [at 0.338 µM]. Further, the activity change, negative = cytotoxicity in test [4] was -1.54% [at 0.281 µM]; in test [10], -1.01% [at 0.29 µM]; in test [11] it was 3.92% [at 0.349 µM]. Besides, in test [5], the activity, negative = cytotoxicity was 0.49% [at 0.349 µM]. In test [6], the activity change, negative = inhibition was 16.4% [at 0.35 µM]. Further, the activity, negative = inhibition in test [12] is -3.48% [at 0.349 µM].
With `CCN[C@@H](C)Cc1ccccc1`, the Potency entry in test [1], in test [4], in test [5], in test [6], in test [7] and in test [9] was “inactive” throughout. Further, the Potency result in test [10], in test [11], in test [12] and in [13] was “inactive” in each case. For the same compound, the call in test [2], in [14] and in test [8] was inactive.
Regarding `Oc1ccc2c3c1O[C@H]1[C@@H](O)C=C[C@H]4[C@@H](C2)NCC[C@@]341`, the Potency result in test [1], in test [4], in [6], in test [7], in test [10] and in test [11] was “inactive” throughout. In addition, in test [13], the Potency entry was “inactive”. For the same compound, the compound was called inactive in test [2], in test [14] and in test [8].
